In the library only some 3.8% were active in any assay of this set; here they are far more common.
Bfl-1 A1 inh: inhibitors of the anti-apoptotic protein A1, read as caspase activation | MEF A1-2A-BIM cells, Caspase-Glo 3/7 luminescence, 3 h; percent of clofoctol response, vehicle zero | 0.066% of 330,000 active | caspase activation, % (concentration not given with the values);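 active means over half of replicate activation scores above 10%, or exactly half above 10 with the replicate mean above 10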
Jurkat NFkB inh: inhibitors of the PMA/ionomycin-induced NF-kB reporter in Jurkat cells | PMA/ionomycin-induced NF-kB luciferase reporter, luminescence | inhibition, % at 4 µM | 0.53% of 330,000 active | AID 435003; in the data active means inhibition above about 50%
Beta cell apopt: beta cell apoptosis inhibition; INS-1E cytokine-induced death, ATP luminescence, 48 h; percent of positive-control rescue, neutral wells zero; AID 435005; 0.8% of 300,000 active; protection from apoptosis, % (no concentration beside the values);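 active means Every replicate reaches about 75%, or at least half do and their mean reaches it too, limit read from the data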;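 further: 0% = cytokine-treated negative control wells and 100% = positive control rescue; higher means more ATP so stronger rescue from cytokine killing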
Mdm2-MdmX inh: inhibitors of human Mdm2/MdmX interaction; inhibition, % at 8 µM; SaOS-2 split-luciferase Mdm2/MdmX complementation, luminescence; 3% of 330,000 active; AID 485346; O15151+Q00987;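 active means inhibition of at least 50% at 8 µM in the primary screen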
NTR1 agonist: activates human neurotensin receptor 1; P30989; 0.17% of 330,000 active; NTR1-U2OS beta-arrestin-GFP spot imaging, agonist mode; activation, % at 20 µM; AID 493036;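 active means activation at or above 40% of the spot to cytoplasm intensity ratio, with at least 20 cells analyzed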;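 further: 0% = DMSO without peptide and 100% = 100 nM NTR1 peptide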
Target sequence (P30989 whole entry, looked up): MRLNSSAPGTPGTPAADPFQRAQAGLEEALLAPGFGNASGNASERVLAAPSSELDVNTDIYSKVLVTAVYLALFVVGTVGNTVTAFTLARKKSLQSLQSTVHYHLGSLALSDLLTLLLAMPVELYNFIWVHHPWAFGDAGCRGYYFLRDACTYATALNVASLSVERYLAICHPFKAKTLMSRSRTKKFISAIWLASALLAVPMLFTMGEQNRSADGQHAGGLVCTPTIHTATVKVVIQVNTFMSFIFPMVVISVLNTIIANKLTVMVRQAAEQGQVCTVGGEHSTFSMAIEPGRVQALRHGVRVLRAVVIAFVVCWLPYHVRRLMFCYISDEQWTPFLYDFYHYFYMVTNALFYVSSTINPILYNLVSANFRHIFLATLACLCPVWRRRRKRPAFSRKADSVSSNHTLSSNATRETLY
697 NFkB inh: inhibitors of the PMA/ionomycin-induced NF-kB reporter in 697 B cells. 697 B-cell NF-kB luciferase reporter, 16 h. inhibition, % at 4 µM. 0.33% of 330,000 active. AID 435022; in the data active means inhibition above about 35%
Mdm2-MdmX conf: human Mdm2/MdmX binding inhibition, confirmed. shares compounds with Mdm2-MdmX inh. luminescent assay. inhibition, % at 8 µM. 55% of 10,000 active; in the data active means inhibition above about 40%
Full FLuc ctr: counter-screen for Mdm2/MdmX inhibitors: full-length luciferase; shares compounds with Mdm2-MdmX inh; SaOS-2 full-length luciferase counterscreen, luminescence; inhibition, % at 8 µM; 77% of 6,200 active; AID 504607;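 active means mean inhibition at 8 µM reaching about 37%, which flags the compound as non-specific, limit read from the data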;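 further: p53-null SaOS-2 cells with luciferase driven by a doxycycline-inducible promoter; compound on cells about two nights before reading with doxycycline added after day one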
* hit, by the source's call.

Results for Cc1c(C(=O)Nc2ccncc2)sc2nc(-c3ccc(F)cc3)cn12 ?
Bfl-1 A1 inh: -1; Jurkat NFkB inh: 0; Beta cell apopt: 37; Mdm2-MdmX inh: 67*; NTR1 agonist: 3; 697 NFkB inh: -30; Mdm2-MdmX conf: 9

How did O=S(=O)(CC(CN1CCCCC1)N1CCCCC1)c1ccccc1 (centres undefined) do in these assays?
Bfl-1 A1 inh: 0; Jurkat NFkB inh: 4; Beta cell apopt: -3; Mdm2-MdmX inh: 72*; NTR1 agonist: 0; 697 NFkB inh: 18; Mdm2-MdmX conf: 66*; Full FLuc ctr: 17

How did COc1cccc(C(=O)Nc2ccc(F)cc2F)c1 do in these assays?
Bfl-1 A1 inh: -8; Jurkat NFkB inh: -52; Beta cell apopt: 1; Mdm2-MdmX inh: -10; NTR1 agonist: -2; 697 NFkB inh: -16

What do the screens show for `CC[C@]12c3[nH]c4ccc(OC)cc4c3CCN1C(=O)C(CC(=O)NCCCN(C)C)C[C@@H]2C(=O)N1CCN(C(=O)c2ccco2)CC1` (some centres undefined)?
Mdm2-MdmX inh: 8; NTR1 agonist: 0; 697 NFkB inh: -16

What do the screens show for `COc1ccccc1NC(=O)c1sc2ncn(CC(=O)Nc3ccccc3)c(=O)c2c1C`?
Bfl-1 A1 inh: 1; Jurkat NFkB inh: 27; Beta cell apopt: -1; Mdm2-MdmX inh: 55*; NTR1 agonist: 2; 697 NFkB inh: 5; Mdm2-MdmX conf: 5

How did O=S(=O)(N(Cc1ccccc1)[C@@H](CO)Cc1ccccc1)N(Cc1ccccc1)[C@@H](CO)Cc1ccccc1 do in these assays?
Bfl-1 A1 inh: 2; Jurkat NFkB inh: 14; Beta cell apopt: 2; Mdm2-MdmX inh: 37; NTR1 agonist: 3; 697 NFkB inh: 2

How did Cc1ccc2c(c1)[C@H]1[C@H](CO2)[C@H](c2ccccc2)[C@]2(C)C(=O)Nc3cc(F)ccc3C(=O)N12 do in these assays?
Bfl-1 A1 inh: -1; Jurkat NFkB inh: 30; Beta cell apopt: 19; Mdm2-MdmX inh: 58*; NTR1 agonist: 0; 697 NFkB inh: 13; Mdm2-MdmX conf: 30

Results for CCc1ccc(OCC(O)CN2CCC(CN3C(=O)c4cccc5cccc(c45)C3=O)CC2)cc1 (centres undefined) ?
Bfl-1 A1 inh: 0; Jurkat NFkB inh: 21; Beta cell apopt: 1; Mdm2-MdmX inh: 77*; NTR1 agonist: 37; 697 NFkB inh: -27; Mdm2-MdmX conf: 33; Full FLuc ctr: 61*

How did COc1ccc(S(=O)(=O)N2CCN(CC(=O)Nc3sccc3C(N)=O)CC2)cc1OC do in these assays?
Bfl-1 A1 inh: 0; Jurkat NFkB inh: 9; Beta cell apopt: 2; Mdm2-MdmX inh: 3; NTR1 agonist: 4; 697 NFkB inh: 10

How did CCOc1ccc(S(=O)(=O)N2CCN(C(=O)c3cc([N+](=O)[O-])ccc3N3CCOCC3)CC2)cc1 do in these assays?
Bfl-1 A1 inh: 0; Jurkat NFkB inh: 39; Beta cell apopt: -7; Mdm2-MdmX inh: 60*; NTR1 agonist: 4; 697 NFkB inh: 22; Mdm2-MdmX conf: 28

Results for O=C(CN1C(=O)NC2(CCCC2)C1=O)NCCc1ccc(F)cc1 ?
Bfl-1 A1 inh: 1; Jurkat NFkB inh: 9; Beta cell apopt: -4; Mdm2-MdmX inh: -3; NTR1 agonist: 0; 697 NFkB inh: 2

What do the screens show for `N#C/C(=C\C=C\c1ccccc1[N+](=O)[O-])C(=O)NC1CCCCC1`?
Bfl-1 A1 inh: 0; Jurkat NFkB inh: 28; Beta cell apopt: -15; Mdm2-MdmX inh: 99*; NTR1 agonist: 4; 697 NFkB inh: -137; Mdm2-MdmX conf: 61*; Full FLuc ctr: 54*

What do the screens show for `CSc1cccc(NC(=O)CN2C(=O)c3ccccc3S2(=O)=O)c1`?
Bfl-1 A1 inh: 0; Jurkat NFkB inh: 8; Beta cell apopt: -2; Mdm2-MdmX inh: 53*; NTR1 agonist: 3; 697 NFkB inh: -31; Mdm2-MdmX conf: 44*; Full FLuc ctr: 77*

How did Cc1cc(C)n(-c2nnc(C)n2/N=C/c2ccco2)n1 do in these assays?
Bfl-1 A1 inh: 0; Jurkat NFkB inh: 5; Beta cell apopt: -6; Mdm2-MdmX inh: 20; NTR1 agonist: -1; 697 NFkB inh: 12

What do the screens show for `CCOC(=O)N1C(=O)[C@](c2ccc(Cl)cc2)(C(C)C)N1C(=O)OCC`?
Bfl-1 A1 inh: 1; Jurkat NFkB inh: 15; Beta cell apopt: 11; Mdm2-MdmX inh: 80*; NTR1 agonist: 13; 697 NFkB inh: -2; Mdm2-MdmX conf: 44*; Full FLuc ctr: 49*

Results for O=C(COC(=O)Cc1n[nH]c(=O)c2ccccc12)Nc1c(Cl)cccc1C(F)(F)F ?
Bfl-1 A1 inh: 0; Jurkat NFkB inh: 0; Mdm2-MdmX inh: 7; NTR1 agonist: 0; 697 NFkB inh: 14

Results for COc1ccc2[nH]c3c(c2c1)CCN1C(=O)C(CC(=O)NCCN2CCOCC2)C[C@H](C(=O)N2CCOCC2)[C@@]31CCC1CCCC1 (some centres undefined) ?
Mdm2-MdmX inh: 66*; NTR1 agonist: 0; 697 NFkB inh: 6; Mdm2-MdmX conf: -15

What do the screens show for `COCCn1c(SCC(=O)N2CCCCCC2)nnc1-c1ccco1`?
Bfl-1 A1 inh: 0; Jurkat NFkB inh: -16; Beta cell apopt: 1; Mdm2-MdmX inh: 20; NTR1 agonist: 1; 697 NFkB inh: 5

Results for COc1cccc(Cl)c1NC(=O)N1CCN(c2cc(C)nc3ccccc23)CC1 ?
Bfl-1 A1 inh: 0; Jurkat NFkB inh: 20; Beta cell apopt: 7; Mdm2-MdmX inh: 55*; NTR1 agonist: 3; 697 NFkB inh: 19; Mdm2-MdmX conf: 24

Results for Oc1c(C(Nc2nc3ccccc3s2)c2ccco2)ccc2cccnc12 (centres undefined) ?
Bfl-1 A1 inh: -1; Jurkat NFkB inh: -5; Beta cell apopt: 103*; Mdm2-MdmX inh: 61*; NTR1 agonist: 2; 697 NFkB inh: -133; Mdm2-MdmX conf: 85*; Full FLuc ctr: 42*

What do the screens show for `CCN(CC)CCN(C(=O)CCS(=O)(=O)c1ccccc1)c1nc2cc(C)cc(C)c2s1`?
Bfl-1 A1 inh: 0; Jurkat NFkB inh: 8; Beta cell apopt: 15; Mdm2-MdmX inh: 8; NTR1 agonist: -1; 697 NFkB inh: -14

How did Cc1nnnn1/C(=C\c1ccccc1)C(=O)OCC(=O)Nc1ccc(Cl)cc1F do in these assays?
Bfl-1 A1 inh: 0; Jurkat NFkB inh: 6; Beta cell apopt: -1; Mdm2-MdmX inh: 67*; NTR1 agonist: 6; 697 NFkB inh: 8; Mdm2-MdmX conf: 61*; Full FLuc ctr: 61*
